In the library only some 9.2% were active in any assay of this set; here they are far more common.
FLuc counter: inhibits or activates purified firefly luciferase, miR-21 counter-screen | P08659 | purified FLuc, Km substrates, luminescence inhibition | Potency, µM (highest dose often 57.5 µM), for inactives: at the top dose activity change, negative = inhibition, hits mostly inhibitors | hit rate 6.9% among 360,000 | AID 588342;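 also: plate controls were vehicle for no effect and reference inhibitor for full effect; nearly all actives have a fitted effect of over 55% in size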
Target sequence (P08659 whole entry, looked up): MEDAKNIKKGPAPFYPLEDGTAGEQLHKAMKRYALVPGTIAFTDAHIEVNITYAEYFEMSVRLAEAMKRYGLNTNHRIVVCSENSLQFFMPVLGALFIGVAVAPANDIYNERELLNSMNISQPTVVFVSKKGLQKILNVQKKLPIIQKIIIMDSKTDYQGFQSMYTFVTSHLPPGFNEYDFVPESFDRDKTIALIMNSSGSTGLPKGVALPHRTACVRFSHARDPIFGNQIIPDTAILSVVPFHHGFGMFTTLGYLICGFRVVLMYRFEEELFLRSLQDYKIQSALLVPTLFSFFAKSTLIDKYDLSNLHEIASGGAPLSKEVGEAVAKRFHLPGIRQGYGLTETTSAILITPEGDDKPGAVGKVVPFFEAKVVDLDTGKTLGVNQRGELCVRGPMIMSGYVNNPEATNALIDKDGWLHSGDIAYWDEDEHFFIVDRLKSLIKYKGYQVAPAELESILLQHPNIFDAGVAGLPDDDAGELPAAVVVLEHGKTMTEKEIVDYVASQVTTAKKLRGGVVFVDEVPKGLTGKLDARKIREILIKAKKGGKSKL
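Purified P. pyralis luciferase (10nM final) with 10uM D-luciferin and 10uM ATP (Km levels) in 50mM Tris acetate pH 7.5, 10mM Mg acetate, 0.01% Tween-20, 0.05% BSA; qHTS 6-point titration, ~60 µM downward; luminescence read.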
ELG1 repair inh: blocks ELG1-dependent DNA repair in HEK293T cells. HEK293T ELG1-luciferase reporter, luminescence, 16 h; DNA damage induced by 5-fluorouridine. Potency, µM (titrated, usually from 46.1 µM), inactives show at the highest dose activity change, negative = inhibition, hits mostly inhibitors. hit rate 2.3% among 330,000; also: % is scaled to controls: 0 for no effect and ±100 for the full control effect; nearly all actives have a fitted effect of over 55% in size
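Quantitative HTS, concentration-response format. 2,000 cells/well co-treated with 5-fluorouridine and compound, 16 hr in 5% CO2 at 37 °C; ONE-Glo luminescence read after 30 min.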
ELG1 genotox: induces genotoxicity in HEK293T cells with luciferase-tagged ELG1; HEK293T ELG1-luciferase reporter, luminescence, 16 h; Potency, µM (top dose mostly 46 µM), inactives show at the top dose activity change, positive = activation, most hits filed as activators; hit rate 1.3% among 330,000; AID 504466; also: % of control where 0% means no effect; nearly all actives have a fitted effect of over 60% in size
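16 hr compound incubation (37 °C, 5% CO2) of HEK293T cells carrying luciferase-tagged ELG1; luciferase then measured by ONE-Glo luminescence after 30 min at RT.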
Rab9 prom act: Rab9 promoter activation; hit rate 2.8% among 320,000; Huh7 Rab9 promoter-luciferase reporter, luminescence, 24 h; Potency, µM (series often up to 9.22 µM), inactives show top-dose activation, negative = inhibition, hits mostly activators; also: % of control where 0% means no effect; nearly all actives have a fitted effect of over 60% in size
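Luminescence read-out: Huh7 cells stably expressing Rab9-luciferase, treated 24 h with compound at 37 °C, then lysed with luciferase reagent for 10 min at ambient before reading.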
SMN2 splice enh: enhancers of SMN2 splice variant expression. hit rate 2.8% among 210,000. Potency, µM (doses to about 46.1 µM), for the others: at the top dose activity change, positive = activation, most hits filed as activators. HEK293 SMN2-luciferase splicing reporter, luminescence, 30-36 h; also: % of control where 0% means no effect; nearly all actives have a fitted effect of over 55% in size
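HEK293 cells carry an SMN2 minigene-luciferase reporter in which exon 7 inclusion puts luciferase in frame. Cells were seeded at 2000 cells/well, attached for 10-12 hours, then exposed to compounds for 30-36 hours at 37C before ONE-Glo luminescence.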
NPC1 promoter act: activates the NPC1 promoter. Huh7 NPC1 promoter luciferase reporter, 24 h. hit rate 2.4% among 320,000. Potency, µM (highest dose often 9.22 µM), without a hit: at the highest dose activation, hits mostly activators; also: % of control where 0% means no effect; nearly all actives have a fitted effect of over 60% in size
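Quantitative HTS used a cell-based reporter: Huh7 cells stably bearing the NPC1 promoter upstream of luciferase were treated with compounds for 24 h, and promoter activation was read as luminescence.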
An asterisk follows results filed as active. Calls follow the shape of the dose curve; as a rule, active = well fitted curve in the direction sought with a large enough effect; inconclusive = small, poorly fitted or top-dose-only effect, or another doubt; inactive = no such curve, though single readings can be large; an effect the other way counts as inactive or inconclusive. Potency is read from the fitted curve at half-maximal effect.

How did O=C(Nc1ccc2c(c1)OCO2)c1cnc2n(c1=O)CCS2 do in these assays?
FLuc counter: inconclusive; ELG1 repair inh: inconclusive; ELG1 genotox: inconclusive; Rab9 prom act: 3.2µM*; SMN2 splice enh: 13µM*; NPC1 promoter act: inconclusive

What do the screens show for `Cc1cc(Nc2ccccc2)nc2cc(O)ccc12`?
FLuc counter: 17µM*; ELG1 repair inh: inconclusive; ELG1 genotox: 3%; Rab9 prom act: -7%; SMN2 splice enh: -6%; NPC1 promoter act: -3%

What do the screens show for `Cc1ccc(S(=O)(=O)N(C)Cc2nc(-c3ccccc3)oc2C)cc1`?
FLuc counter: -22%

Results for O=C(c1cc(-c2cccc(Cl)c2)on1)N1CCCC1 ?
FLuc counter: 13µM*; ELG1 repair inh: inconclusive; ELG1 genotox: 18µM*; Rab9 prom act: 2.8µM*; NPC1 promoter act: 4µM*

What do the screens show for `CCOC(=O)Cn1c(=O)cc(C)c2c(C)nn(-c3cccc(F)c3)c21`?
FLuc counter: -10%

How did O=C(COc1cccc([N+](=O)[O-])c1)NN1C(=O)c2ccccc2C1=O do in these assays?
FLuc counter: -19%; ELG1 repair inh: 1%; ELG1 genotox: 0%; Rab9 prom act: 2%; NPC1 promoter act: -6%

How did O=C(CSc1ccc(-c2nc3ccccc3[nH]2)cn1)Nc1ccc(S(=O)(=O)N2CCCC2)cc1 do in these assays?
FLuc counter: 4.8µM*; ELG1 repair inh: 2%; ELG1 genotox: -1%; Rab9 prom act: -2%; SMN2 splice enh: 19%; NPC1 promoter act: -4%

Results for O=C1CC(/C=C/c2ccccc2)=Nc2ccccc2N1 ?
FLuc counter: 2.7µM*; ELG1 repair inh: inconclusive; ELG1 genotox: inconclusive; Rab9 prom act: 0.89µM*; SMN2 splice enh: -5%; NPC1 promoter act: 2µM*

Results for Cc1cccc(C)c1NC(=O)Nc1ccc2c(c1)OCO2 ?
FLuc counter: 4%; ELG1 repair inh: 15%; ELG1 genotox: 8%; Rab9 prom act: -7%; SMN2 splice enh: -35%; NPC1 promoter act: 3%

What do the screens show for `O=C(NCCCN1CCOCC1)C1CCN(S(=O)(=O)c2cccc(C(F)(F)F)c2)CC1`?
FLuc counter: 5%; ELG1 repair inh: 0%; ELG1 genotox: 2%; Rab9 prom act: -5%; NPC1 promoter act: -1%

Results for CCc1ccc(N2CC(C(=O)N/N=C/c3cc([N+](=O)[O-])ccc3O)CC2=O)cc1 (centres undefined) ?
FLuc counter: inconclusive; ELG1 repair inh: inconclusive; ELG1 genotox: 11%; Rab9 prom act: 3%; SMN2 splice enh: -15%; NPC1 promoter act: -6%

Results for COc1ccc(S(=O)(=O)N(NC2=NS(=O)(=O)c3ccccc32)C(=O)C(C)C)cc1 ?
FLuc counter: -12%; ELG1 repair inh: -8%; ELG1 genotox: -1%; Rab9 prom act: -3%; SMN2 splice enh: 17%; NPC1 promoter act: -1%

How did O=[N+]([O-])c1ccc(/C=N/Nc2ccc3ccccc3c2)o1 do in these assays?
FLuc counter: 11µM*; ELG1 repair inh: inconclusive; ELG1 genotox: 13%; Rab9 prom act: inconclusive; SMN2 splice enh: 9%; NPC1 promoter act: inconclusive

Results for Cc1cccc(N(CC(=O)NC2CCCC2)C(=O)c2cc3cc4cccc(C)c4nc3s2)c1C ?
FLuc counter: -1%; ELG1 repair inh: 18µM*; ELG1 genotox: -4%; Rab9 prom act: -5%; SMN2 splice enh: -19%; NPC1 promoter act: 1%

Screening results as filed in PubChem BioAssay.
